From PubChem BioAssay (EPA / NIEHS) come the findings set out here.

For experiment [1], the target named is Retinoic acid receptor RXR-alpha (Homo sapiens) (UniProt P19793). Kind of experiment: ATG_RXRa_TRANS: Attagene TRANS-FACTORIAL HepG2 Assay for human Retinoid X Receptor alpha (RXRa) (AID 2283012; active = hit-call score of the fitted dose curve at least 0.9, where 1 is the maximum). The method in brief: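 Cells (HepG2) carried transiently transfected GAL4-responsive reporter units. Following a 24 h chemical incubation, reporter mRNA induction was read via RT-PCR fragment analysis; DMSO served as negative control and baseline.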

The target of experiment [2] is human Retinoid X Receptor beta (RXRb), RXRB (gene 6257) (UniProt P28702). Kind of experiment: ATG_RXRb_TRANS: Attagene TRANS-FACTORIAL HepG2 Assay for human Retinoid X Receptor beta (RXRb) (AID 2283013; active = hit-call score of the fitted dose curve at least 0.9, where 1 is the maximum). The method in brief:
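Multiplexed TRANS reporter assay in HepG2; 24 h dosing; reporter mRNA by RT-PCR/CE fluorescence; gain-of-signal relative to DMSO.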

Read-out in experiment [3]: E-selectin (Homo sapiens) (UniProt P16581)
Kind of experiment: BSK_3C_Eselectin: BioMAP Diversity Plus: 3C Assay for Eselectin Biomarker Activity (AID 2283015).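 For outcome: cell surface E-selectin protein quantified by ELISA 24 h after dosing.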 To be noted: primary human endothelial cells (HUVEC); actives raise or lower the signal. An outline of the steps: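 E-selectin ELISA readout, fitted bidirectionally relative to DMSO, taken 24 h post-dosing in HUVEC cultures of the 3C system. Overt cytotoxicity tracked with sulforhodamine B staining of parallel wells.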

Read-out in experiment [4]: Interleukin-1 alpha (IL1a), IL1A (gene 3552)
Kind of experiment: BSK_BE3C_IL1a: BioMAP Diversity Plus: BE3C Assay for Interleukin-1 alpha (IL1a) Biomarker Activity (AID 2283016). The following applies: primary human bronchial epithelial cells; actives raise or lower the signal. The method in brief:
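Cultures of primary human bronchial epithelial cells receive test chemical. After 24 h, IL-1a is quantified by ELISA, while parallel wells are fixed in TCA and SRB-stained for total protein. Changes in either direction are fitted relative to DMSO.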

Read-out in experiment [5]: Monocyte Chemoattractant Protein-1 (MCP1), CCL2 (gene 6347)
Nature of the experiment: BSK_3C_MCP1: BioMAP Diversity Plus: 3C Assay for Monocyte Chemoattractant Protein-1 (MCP1) Biomarker Activity (AID 2283017). The following applies: primary human endothelial cells (HUVEC); actives raise or lower the signal. An outline of the steps:
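MCP-1 was measured by ELISA 24 h after dosing in primary HUVEC 3C cultures and fitted in both directions relative to DMSO; cytotoxicity was checked by SRB total-protein staining in parallel wells.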

Read-out in experiment [6]: Monocyte Chemoattractant Protein-1 (MCP1), CCL2 (gene 6347)
Kind of experiment: BSK_4H_MCP1: BioMAP Diversity Plus: 4H Assay for Monocyte Chemoattractant Protein-1 (MCP1) Biomarker Activity (AID 2283018). The following applies: primary human endothelial cells (HUVEC); actives raise or lower the signal. An outline of the steps:
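Readout: MCP-1 ELISA on compound-treated HUVEC, sampled 24 h post-dosing. Baseline and negative control DMSO; bidirectional fit. Overt toxicity checked alongside by sulforhodamine B protein staining at time of biomarker measurement.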

Read-out in experiment [7]: Human Leukocyte Antigen - DR isotype (HLADR), HLA-DRA (gene 3122)
Kind of experiment: BSK_3C_HLADR: BioMAP Diversity Plus: 3C Assay for Human Leukocyte Antigen - DR isotype (HLADR) Biomarker Activity (AID 2283019).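 For outcome: ELISA of cell-surface HLA-DR on HUVEC 24 h after dosing.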 To be noted: primary human endothelial cells (HUVEC); actives raise or lower the signal. An outline of the steps: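 Bidirectional fitting against DMSO was applied to the HLA-DR ELISA signal from human umbilical vein endothelial cells, 24 h post-dose. Cytotoxicity came from parallel SRB total-protein staining; 3C proliferation was counted by SRB at 48 h.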

Read-out in experiment [8]: Monokine induced gamma interferon (MIG), CXCL9 (gene 4283)
Kind of experiment: BSK_3C_MIG: BioMAP Diversity Plus: 3C Assay for Monokine induced gamma interferon (MIG) Biomarker Activity (AID 2283021).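 For AC50: MIG protein level measured by immunoassay in the treated endothelial cultures.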 The following applies: primary human endothelial cells (HUVEC); actives raise or lower the signal. An outline of the steps: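 After 24 h of treatment, human umbilical vein endothelial cultures (3C system) had their MIG biomarker level determined by ELISA, with DMSO serving as negative control.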

Experiment [9] concerns the target human Vitamin D Receptor (VDR), VDR (gene 7421) (UniProt P11473). Kind of experiment: ATG_VDR_TRANS: Attagene TRANS-FACTORIAL HepG2 Assay for human Vitamin D Receptor (VDR) (AID 2283022; active = hit-call score of the fitted dose curve at least 0.9, where 1 is the maximum). An outline of the steps:
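Transactivation by an exogenous VDR-Gal4 chimera in transiently transfected HepG2 cells was measured as reporter transcript level 24 hours after chemical treatment. RT-PCR products were analysed by capillary electrophoresis and fitted in the positive direction relative to DMSO.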

The nature of experiment [10]: BSK_3C_SRB: Viability Assessment in the BioMAP Diversity Plus: 3C Assay (AID 2283023).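 Note: fitted both ways against DMSO so a hit may be signal rise or drop.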 To be noted: primary human endothelial cells (HUVEC). An outline of the steps:
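Cytotoxicity readout in parallel HUVEC 3C cultures: after 24 h compound exposure, cells fixed with 10% TCA, stained with 0.1% SRB and read at 560 nm. Gain or loss relative to DMSO fitted.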

Read-out in experiment [11]: Matrix Metallopeptidase 1 (MMP1), MMP1 (gene 4312)
Nature of the experiment: BSK_BE3C_MMP1: BioMAP Diversity Plus: BE3C Assay for Matrix Metallopeptidase 1 (MMP1) Biomarker Activity (AID 2283024). To be noted: primary human bronchial epithelial cells; actives raise or lower the signal. The method in brief: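 Dose cells, wait 24 h, run MMP1 ELISA; cells are human bronchial epithelial primaries. Both increases and decreases relative to DMSO counted.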

A short description of experiment [12]: BSK_3C_Vis: BioMAP Diversity Plus: 3C Assay for Morphology Visualization (AID 2283025).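 For AC50: light microscopy image of cell morphology used as background control.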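 Note: fitted both ways so gain or loss versus DMSO counts.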 The following applies: primary human endothelial cells (HUVEC). The method in brief: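 Endothelial cells from human umbilical vein were treated with test chemicals for 24 h and inspected by light microscopy for changes in cell conformation.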
Experiment [13] in a line: BSK_4H_SRB: Viability Assessment in the BioMAP Diversity Plus: 4H Assay (AID 2283027).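 For AC50: curves fitted both ways versus DMSO so AC50 may be loss or gain.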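 Note: cells exposed to compound for 24 h before staining.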 The following applies: primary human endothelial cells (HUVEC). An outline of the steps: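 Human umbilical vein endothelial cells, 24 h after chemical dosing; total protein measured by 0.1% sulforhodamine B staining after 10% TCA fixation, read at 560 nm. Bidirectional fitting against DMSO.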

Read-out in experiment [14]: Thrombomodulin, THBD (gene 7056)
Nature of the experiment: BSK_3C_Thrombomodulin: BioMAP Diversity Plus: 3C Assay for Thrombomodulin Biomarker Activity (AID 2283029). The following applies: primary human endothelial cells (HUVEC); actives raise or lower the signal. The method in brief:
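Thrombomodulin ELISA, human primary HUVEC, 24 h post-dose; data fitted in both directions relative to DMSO.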

Read-out in experiment [15]: Urokinase-type plasminogen activator receptor (uPAR), PLAUR (gene 5329)
Nature of the experiment: BSK_4H_uPAR: BioMAP Diversity Plus: 4H Assay for Urokinase-type plasminogen activator receptor (uPAR) Biomarker Activity (AID 2283030). To be noted: primary human endothelial cells (HUVEC); actives raise or lower the signal. The method in brief: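 uPAR level read by ELISA on HUVEC cultures (BioMAP 4H) 24 h post-dosing, analyzed for gain or loss relative to DMSO. Parallel SRB staining assessed overt cytotoxicity.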

Read-out in experiment [16]: Pselectin, SELP (gene 6403)
Nature of the experiment: BSK_4H_Pselectin: BioMAP Diversity Plus: 4H Assay for Pselectin Biomarker Activity (AID 2283026). The following applies: primary human endothelial cells (HUVEC); actives raise or lower the signal. An outline of the steps:
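Human vascular endothelium from umbilical vein; P-selectin measured by ELISA at 24 h post-dose, with cytotoxicity checked by sulforhodamine B total-protein staining in parallel cultures (0.1% SRB after 10% TCA fixation, read at 560 nm).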

The target in experiment [17] is human Thyroid Receptor alpha (THRa1), THRA (gene 7067) (UniProt P10827). Kind of experiment: ATG_THRa1_TRANS: Attagene TRANS-FACTORIAL HepG2 Assay for human Thyroid Receptor alpha (THRa1) (AID 2283014; active = hit-call score of the fitted dose curve at least 0.9, where 1 is the maximum). An outline of the steps: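 Transcripts from GAL4-UAS-driven reporters, measured after 24 h compound exposure by RT-PCR plus capillary electrophoresis of 6-FAM-labeled fragments, were fitted for gain of signal relative to DMSO. Cells: transiently transfected HepG2 expressing NR-Gal4 chimeras.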

The nature of experiment [18]: BSK_BE3C_SRB: Viability Assessment in the BioMAP Diversity Plus: BE3C Assay (AID 2283028). The following applies: primary human bronchial epithelial cells. The method in brief:
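Cytotoxicity read-out: SRB (0.1%) staining of TCA-fixed (10%) human lung bronchial epithelial cells, absorbance 560 nm, 24 h post-dosing. Curves fitted both directions relative to DMSO.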

Read-out in experiment [19]: Interleukin-8 (IL8), CXCL8 (gene 3576)
Kind of experiment: BSK_3C_IL8: BioMAP Diversity Plus: 3C Assay for Interleukin-8 (IL8) Biomarker Activity (AID 2283020). To be noted: primary human endothelial cells (HUVEC); actives raise or lower the signal. The method in brief:
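Human vascular endothelial cells (umbilical vein) in the 3C system; IL-8 level detected by ELISA at 24 h post-dose, with DMSO as baseline.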

Results filed as inconclusive are left out. The source made the active and inactive calls. Rule for the calls, unless noted: active = hit-call score of the fitted dose curve at least 0.9, where 1 is the maximum; inactive = score below 0.9.

human Retinoid X Receptor beta (RXRb), RXRB (gene 6257), sequence (P28702 whole entry, looked up): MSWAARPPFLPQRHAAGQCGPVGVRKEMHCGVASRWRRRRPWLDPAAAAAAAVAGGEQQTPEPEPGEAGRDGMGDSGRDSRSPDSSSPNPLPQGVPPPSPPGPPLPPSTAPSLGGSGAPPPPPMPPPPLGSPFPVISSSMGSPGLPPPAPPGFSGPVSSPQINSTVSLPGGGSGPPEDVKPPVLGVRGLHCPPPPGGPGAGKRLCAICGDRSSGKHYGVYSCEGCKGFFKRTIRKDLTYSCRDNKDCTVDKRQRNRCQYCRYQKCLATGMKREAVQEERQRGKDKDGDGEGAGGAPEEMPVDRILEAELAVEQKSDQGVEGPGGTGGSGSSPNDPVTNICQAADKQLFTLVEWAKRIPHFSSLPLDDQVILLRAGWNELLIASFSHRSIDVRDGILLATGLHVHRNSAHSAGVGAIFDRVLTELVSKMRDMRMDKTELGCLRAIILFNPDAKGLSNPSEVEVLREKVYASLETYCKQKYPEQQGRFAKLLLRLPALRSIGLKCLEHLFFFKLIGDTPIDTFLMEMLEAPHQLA
E-selectin (Homo sapiens), sequence (P16581 whole entry, looked up): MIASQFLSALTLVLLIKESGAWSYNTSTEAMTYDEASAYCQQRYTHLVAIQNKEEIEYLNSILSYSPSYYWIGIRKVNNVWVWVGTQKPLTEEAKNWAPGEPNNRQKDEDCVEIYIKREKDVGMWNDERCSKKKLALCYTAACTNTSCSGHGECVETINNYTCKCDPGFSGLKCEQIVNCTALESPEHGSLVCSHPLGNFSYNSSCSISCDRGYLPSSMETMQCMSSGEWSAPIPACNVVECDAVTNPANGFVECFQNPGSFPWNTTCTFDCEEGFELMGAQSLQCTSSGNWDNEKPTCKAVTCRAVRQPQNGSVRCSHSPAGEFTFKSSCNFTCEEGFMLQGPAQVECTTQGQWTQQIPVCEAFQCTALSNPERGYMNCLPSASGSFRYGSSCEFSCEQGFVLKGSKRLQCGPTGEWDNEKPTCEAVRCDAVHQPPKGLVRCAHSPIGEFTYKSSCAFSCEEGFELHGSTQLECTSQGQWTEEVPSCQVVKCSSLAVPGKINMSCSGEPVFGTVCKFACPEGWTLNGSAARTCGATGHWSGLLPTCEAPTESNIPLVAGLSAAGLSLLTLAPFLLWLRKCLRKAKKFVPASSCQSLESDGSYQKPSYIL
human Vitamin D Receptor (VDR), VDR (gene 7421), sequence (P11473 whole entry, looked up, the tested form may be a part): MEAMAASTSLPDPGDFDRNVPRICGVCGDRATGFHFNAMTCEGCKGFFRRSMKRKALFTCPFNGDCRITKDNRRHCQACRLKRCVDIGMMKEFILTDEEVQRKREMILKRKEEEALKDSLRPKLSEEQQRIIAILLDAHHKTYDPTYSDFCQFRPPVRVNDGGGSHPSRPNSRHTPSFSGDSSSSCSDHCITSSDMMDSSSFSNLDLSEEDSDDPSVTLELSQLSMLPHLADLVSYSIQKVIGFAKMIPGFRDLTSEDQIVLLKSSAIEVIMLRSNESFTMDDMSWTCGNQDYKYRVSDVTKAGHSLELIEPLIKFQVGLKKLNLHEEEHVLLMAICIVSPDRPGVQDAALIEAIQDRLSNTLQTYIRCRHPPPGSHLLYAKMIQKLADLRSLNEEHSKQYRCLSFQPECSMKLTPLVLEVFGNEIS
human Thyroid Receptor alpha (THRa1), THRA (gene 7067), sequence (P10827 whole entry, looked up, the tested form may be a part): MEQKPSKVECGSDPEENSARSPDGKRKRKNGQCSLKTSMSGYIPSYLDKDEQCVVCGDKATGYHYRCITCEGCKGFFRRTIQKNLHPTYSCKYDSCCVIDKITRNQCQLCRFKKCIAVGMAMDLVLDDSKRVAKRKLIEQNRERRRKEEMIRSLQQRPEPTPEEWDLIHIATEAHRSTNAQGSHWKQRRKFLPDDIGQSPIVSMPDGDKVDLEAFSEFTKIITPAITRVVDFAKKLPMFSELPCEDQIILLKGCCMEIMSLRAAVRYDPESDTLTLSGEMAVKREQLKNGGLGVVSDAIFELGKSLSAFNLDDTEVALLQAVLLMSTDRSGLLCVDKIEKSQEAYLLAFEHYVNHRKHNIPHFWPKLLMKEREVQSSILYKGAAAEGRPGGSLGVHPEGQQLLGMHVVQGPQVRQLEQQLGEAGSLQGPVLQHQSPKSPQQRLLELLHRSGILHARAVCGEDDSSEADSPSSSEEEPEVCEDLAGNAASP
Retinoic acid receptor RXR-alpha (Homo sapiens), sequence (P19793 whole entry, looked up, the tested form may be a part): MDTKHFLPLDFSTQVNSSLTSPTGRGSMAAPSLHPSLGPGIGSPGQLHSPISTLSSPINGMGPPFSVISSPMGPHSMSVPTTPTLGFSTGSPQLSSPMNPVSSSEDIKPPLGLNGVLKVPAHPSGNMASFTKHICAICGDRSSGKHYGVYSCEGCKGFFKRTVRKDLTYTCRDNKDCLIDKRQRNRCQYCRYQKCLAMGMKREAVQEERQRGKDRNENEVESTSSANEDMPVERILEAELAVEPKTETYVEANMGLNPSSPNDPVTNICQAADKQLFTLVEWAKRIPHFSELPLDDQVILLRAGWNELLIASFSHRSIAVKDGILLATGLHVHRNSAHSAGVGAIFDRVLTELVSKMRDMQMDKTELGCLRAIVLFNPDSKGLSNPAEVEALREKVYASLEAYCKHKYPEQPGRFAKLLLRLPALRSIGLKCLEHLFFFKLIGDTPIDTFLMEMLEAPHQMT

The term AC50 denotes the concentration giving half of the maximal activity seen. Turning to `C=CC(N)=O`, the results for the AC50 in [1] and in experiment [2] were 157 µM (active) and 15.8 µM (active), respectively. In addition, the outcome in experiment [3], in experiment [4], in experiment [5], in experiment [6], in [7] and in experiment [8] was inactive. Moreover, the outcome in experiment [9], in experiment [10], in experiment [11], in experiment [12], in experiment [13] and in [14] was inactive. Moreover, the outcome in experiment [15] was inactive.
With `CC1=C2C[C@H]3[C@@H](CC=C4C[C@@H](O)CC[C@@]43C)[C@@H]2CC[C@]12O[C@@H]1C[C@H](C)CN[C@H]1[C@H]2C`, the outcome in experiment [3], in [4], in experiment [6], in experiment [7], in [8] and in [10] was inactive. For the same compound, the result in experiment [11], in experiment [16], in experiment [13], in experiment [14] and in [15] was inactive. Moreover, the results for the AC50 in experiment [5] and in experiment [12] were 2.82 µM (active) and 4.9 µM (active), respectively.
In the case of `ClC1=C(Cl)[C@]2(Cl)[C@@H]3[C@@H](Cl)[C@H]4O[C@H]4[C@@H]3C1(Cl)C2(Cl)Cl`, the compound was called inactive in experiment [1], in experiment [2], in experiment [3], in experiment [4], in experiment [5] and in experiment [6]. Further, the outcome in experiment [8], in experiment [9], in experiment [11], in experiment [12], in experiment [13] and in [14] was inactive. For the same compound, the outcome in [15] was inactive. Besides, the AC50 in [7] was 11.5 µM (active); in experiment [10], 11.9 µM (active).
As to `Clc1ccc(C(c2ccccc2Cl)C(Cl)(Cl)Cl)cc1` (stereo not drawn), the compound was called inactive in experiment [1], in experiment [17], in experiment [4], in experiment [9], in [11] and in [18]. Moreover, the result in experiment [14] was inactive. The AC50 is 17.1 µM (active) in experiment [3]; 11.4 µM (active) in experiment [5]; 9.7 µM (active) in experiment [6]; 10.2 µM (active) in experiment [7]; 21.5 µM (active) in experiment [8]; 16.1 µM (active) in experiment [10]. The AC50 was 26.4 µM (active) in experiment [12], 19.5 µM (active) in experiment [13] and 21.2 µM (active) in experiment [15].
For the compound `Oc1ccc(Cl)cc1Cl`, the compound was called inactive in [17], in experiment [3], in experiment [4], in experiment [5], in experiment [6] and in experiment [7]. Besides, the result in experiment [19], in [8], in experiment [10], in [11], in experiment [12] and in experiment [13] was inactive. Further, the result in experiment [14] and in experiment [15] was inactive.
`CCSC(=O)N(CC)C1CCCCC1`: the call in experiment [2], in [3], in experiment [4], in experiment [5], in experiment [6] and in experiment [7] was inactive. The outcome in experiment [19], in [8], in [9], in experiment [10], in [11] and in [12] was inactive. Also, the result in experiment [13], in [18], in experiment [14] and in [15] was inactive.
Consider `Cc1ccccc1O`, for which the call in experiment [1], in [3], in experiment [4], in experiment [5], in experiment [6] and in experiment [7] was inactive. Moreover, the result in experiment [8], in experiment [9], in [10], in experiment [11], in experiment [12] and in experiment [13] was inactive. Further, the result in experiment [14] and in experiment [15] was inactive.
